Laboratory results as given in PubChem BioAssay AID1053188 (Broad Institute, 2014).
The campaign covered roughly 83,000 compounds. About 780 (0.94%) were called active.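 How the source made its calls: active means mean inhibition of at least 50% with a set share of replicates also reaching that level; inconclusive means no clear call, values can overlap the other calls; inactive means the rest.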 The sample as a whole holds a higher share of actives than the screen did.

Test: CD40 pathway blockade in BL2 B cells – cell-based, luciferase reporter, single point, primary screen (AID 1053188);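 further: 0% = neutral control wells and 100% = IKK inhibitor VII at 50 µM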
Conditions: BL2 NF-kB luciferase reporter, CD40L-induced, 4 h, stronger effect = higher value; at 10 µM unless noted

inhibition, active:
N/C(=N\OC(=O)Cc1ccc([N+](=O)[O-])cc1)c1ccccn1 64.7%, Cc1cc(C(=O)COC(=O)C2CC2)c(C)n1-c1ccc(F)cc1 79.9%, COc1ccc2c3c(n(C)c2c1)[C@H](CO)N(C(C)=O)CC31CN(Cc2ccc(Cl)cc2)C1 68% [at 25 µM], N/C(=N\OC(=O)c1ccc([N+](=O)[O-])cc1)c1ccccn1 68.1%, CN(C)CCNC(=O)c1ccc(Cl)c2cc3ccccc3nc12 80.1%, Cc1cnc(NC(=O)c2ccccn2)s1 48.8%, COc1cccc(CNCCc2c[nH]c3ccccc23)c1OCc1ccccc1F 70.6%, Cc1noc(C)c1S(=O)(=O)Nc1ccc2c(c1)C(=O)N([C@@H](C)CO)C[C@H](C)[C@@H](CN(C)C(=O)Nc1cccc3ccccc13)OCCCC[C@H](C)O2 48% [at 25 µM], O=C1C(Cl)=C(Oc2ccccc2)C(=O)c2ccccc21 100%

inhibition, inactive:
CCCNC(=O)c1ccc(Cl)c(Cl)c1 0.458%, CCN1CC(CN(C)Cc2nc(-c3ccc(Cl)cc3)no2)CC1=O (stereo not drawn) 2.41%, CCCC#Cc1ccc([C@@H]2[C@@H](C#N)N(C(=O)C3CCCC3)[C@@H]2CO)cc1 4.81%, O=C(Nc1ccc(N2CCCCC2)cc1)c1cc(S(=O)(=O)N2CCOCC2)ccc1F -16.8%, CC(=O)c1cc(C#N)c(N2CCCCC2)nc1C 12.8%, COc1cc(C(=O)Nc2ncccc2C)ccc1OCC(=O)N1CCOCC1 6.83%, C/C=C/c1ccc(C2[C@H]3CNC[C@@H]2N3CC2CCOCC2)cc1 (stereo partly drawn) 9.41%, COc1ccc(-c2ccc(C3[C@@H]4CN(S(=O)(=O)c5cn(C)cn5)C[C@H]3N4)cc2)cc1 (stereo partly drawn) -4.84%, O=C(Nc1ccccc1)Nc1nc2ccccc2s1 -102%, O=C(Nc1nnc(C2CC2)s1)c1ccccn1 12.5%, CN(C)C(=O)c1ccc(-c2ccc(C3[C@@H]4CN(C(=O)Nc5ccccc5)C[C@H]3N4)cc2)cc1 (stereo partly drawn) 8.08% [at 25 µM], CS(=O)(=O)Nc1ccc2c(c1)[C@H]1C[C@@H](CC(=O)NCCc3ccccc3)O[C@@H](CO)[C@H]1O2 -1.64% [at 25 µM], COc1ccc(S(=O)(=O)NCCc2c[nH]c3ccccc23)cc1OC 6.21%, Cc1cc([N+](=O)[O-])nn1CC(=O)Nc1ccc(Cc2ccncc2)cc1 -4.38%, CCOc1cc(C(=O)N(Cc2ccccc2)c2ccc(C)cc2)ccc1OCC(=O)N1CCOCC1 -0.92%, CC1CCCC(NC(=O)c2cc(S(=O)(=O)N3CCCCC3)ccc2Cl)C1C (stereo not drawn) 6.89%, COc1cc(OC)cc(C(=O)N[C@H](C(=O)NNC(=O)c2ccc(Br)cc2)C(C)C)c1 -11.4%, COc1cc(C(=O)CCc2ccc3c(c2)OCO3)cc(OC)c1OC 1.79%, O=C(Nc1ccccn1)C1CCN(S(=O)(=O)c2ccc3c(c2)OCCO3)CC1 -48.7%, O=C(NCCCN1CCCC1=O)c1ccc(S(=O)(=O)Nc2ccccc2)cc1 4.15%, NC(=O)COC(=O)c1sc2cc(F)ccc2c1Cl -6.93%, CCOc1ccc(S(=O)(=O)NCCC(=O)N2CCCCCCC2)cc1 7.35%, O=C(Cc1ccccn1)N1CC(=O)N2[C@H](CO)[C@@H](c3ccc(C#CC4CCCC4)cc3)[C@H]2C1 -16.2%, O=C(COC(=O)c1ccc(Oc2ccccc2)cc1)Nc1nnc(-c2ccccc2)o1 -10.4%, Fc1ccccc1COc1ccccc1CNCc1ccncc1 0.766%, Cc1cccc(-c2ccccc2[C@@H]2[C@H](C#N)N(c3ncc(-c4ccccc4)s3)[C@H]2CO)c1 -6.41% [at 25 µM], Cc1ccc(S(=O)(=O)N2CCN(C(=O)COC(=O)CNC(=O)c3ccc(C(C)(C)C)cc3)CC2)c(C)c1 -31.5%, CCOc1ccc(S(=O)(=O)N2CCC(C(=O)OCc3ccc(OC)cc3)CC2)cc1 0.411%, O=C(Cn1cnc([N+](=O)[O-])n1)NCCc1ccccc1 -4.08%, O=C(NC(=O)c1ccccc1)NC(=O)c1ccccc1 -13.8%, Cc1ccc(S(=O)(=O)N(C)CC(=O)NCCc2c[nH]c3ccccc23)cc1 12.5%, CCOC(=O)c1ccc[n+](CC(=O)Nc2ccccc2OC(F)F)c1 -5.94%, CCCn1c(N)c(C(=O)CSc2nc3ccccc3c(=O)n2-c2ccc(OC)cc2)c(=O)[nH]c1=O -0.2%, CN(Cc1cccc2ncccc12)C(=O)CC1C(=O)NCCN1Cc1ccc(F)cc1 (stereo not drawn) -2.82%, CN(C)CCCN(C(=O)c1ccc(S(=O)(=O)N2CCCCCC2)cc1)c1nc2cc3c(cc2s1)OCCO3 -0.778%, COc1ccc(NC(=O)c2cc3nc(-c4ccccc4)cc(C)n3n2)cc1OC -3.33%, O=C(COC(=O)Cc1ccc([N+](=O)[O-])cc1)NC1CCCCCC1 2.86%, CN(CCOc1ccccc1)C(=O)c1cc(-c2ccco2)nc2ccccc12 9.58%, Cc1ccc(S(=O)(=O)c2ccc(Oc3ccccc3)cc2)cc1 1.57%, CCC(=O)N1[C@@H](CO)[C@@H](c2ccc(C3=CCCC3)cc2)C12CN(C(=O)COC)C2 -9.07% [at 25 µM], N#C[C@@H]1N[C@H](CO)[C@@H]1c1ccc(/C=C/c2ccccc2)cc1 -33.7% [at 25 µM], CC(OC(=O)C1CC(=O)N(Cc2ccccc2)C1)C(=O)Nc1ccccc1[N+](=O)[O-] (stereo not drawn) 7.76%, C=C(C)C[C@H]1CCn2cc(nn2)COCCNC1=O 4.24% [at 25 µM], CCOC(=O)C1(C)NC(c2ccco2)C2C(=O)N(c3ccccc3)C(=O)C21 (stereo not drawn) -6.84%, CS(=O)(=O)N1CCN(CC(=O)NC2CCCC2)CC1 4.72%, CCC1CCC2(CC1)NC(=O)N(CC(=O)Nc1ccc(OC)cc1)C2=O (stereo not drawn) -0.377%, O=C(Cc1ccc(Cl)cc1)c1ccccc1 -54.5%, Cc1nnc2sc(-c3ccco3)nn12 4.37%, CCC(=O)N1CC2(CCN(Cc3ccc(Cl)cc3)CC2)c2c(n(C)c3cc(OC)ccc23)[C@@H]1CO 4.53% [at 25 µM]
